# Assay results as given in PubChem BioAssay AID1159580 (chemical genetic matrix, 2015).
# The campaign covered roughly 5,500 compounds. About 2,000 (36%) were called active. Roughly 18% stayed inconclusive and do not appear here. This is one part of the list. Unmarked numbers belong to inactive results. Rule as the data show it: active = normalized growth mostly below about 0.91 (no sharp cut-off); inconclusive = no clear call, values can overlap the other calls; inactive = mostly above about 0.92.
# Test: chemical genetic growth profiling, strain panel (AID 1159580);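 also: tested at 20 µM; growth read once vehicle control cultures reached saturation at 30 °C; 1 = growth at the plate median or of vehicle wells; lower values mean less growth of the strain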
# Conditions: S. cerevisiae deletion strains, growth OD
# [1] = locus YDL101C, strain DUN1, hits give low values
# [2] = locus YDR150W, strain NUM1, hits give low values
# [3] = locus YGR078C, strain PAC10, hits give low values
# [4] = locus YHR030C, strain SLT2, hits give low values
# [5] = locus YJR075W, strain HOC1, hits give low values
# [6] = locus YMR263W, strain SAP30, hits give low values
# [7] = locus YNL128W, strain TEP1, hits give low values
# [8] = locus YNL153C, strain GIM3, hits give low values
# [9] = locus YNL322C, strain KRE1, hits give low values
# [10] = locus YPL055C, strain LGE1, hits give low values
# [11] = locus YAL040C, strain CLN3, hits give low values
# [12] = locus YCL061C, strain MRC1 (second series), hits give low values
# [13] = locus YDR363W, strain ESC2, hits give low values
# [14] = locus YER002W, strain NOP16, hits give low values
# [15] = locus YMR307W, strain GAS1, hits give low values
# [16] = locus YNL175C, strain NOP13, hits give low values
# [17] = locus YNL197C, strain WHI3, hits give low values
# [18] = locus YNL224C, strain SQS1, hits give low values
# [19] = locus YOR083W, strain WHI5 (second series), hits give low values
structure (smiles),measurement,setting,value
CCCC(C)(SCC(=O)O)SCC(=O)O,normalized growth,"locus YAL013W, strain DEP1, hits give low values",1
same,normalized growth,"locus YBR229C, strain ROT2, hits give low values",1
same,normalized growth,[1],1.09
same,normalized growth,[2],1.03
same,normalized growth,"locus YEL061C, strain CIN8, hits give low values",0.951
same,normalized growth,[3],1.02
same,normalized growth,[4],1.03
same,normalized growth,"locus YHR087W, strain rtc3, hits give low values",0.98
same,normalized growth,"locus YJL187C, strain SWE1, hits give low values",1
same,normalized growth,"locus YJR043C, strain POL32, hits give low values",1.01
same,normalized growth,[5],1.04
same,normalized growth,"locus YKL190W, strain CNB1, hits give low values",0.992
same,normalized growth,"locus YLR039C, strain RIC1, hits give low values",0.981
same,normalized growth,"locus YLR058C, strain SHM2 (second series), hits give low values",0.984
same,normalized growth,"locus YLR085C, strain ARP6, hits give low values",1.02
same,normalized growth,"locus YLR262C, strain YPT6, hits give low values",1.02
same,normalized growth,"locus YML094W, strain GIM5, hits give low values",0.993
same,normalized growth,"locus YMR219W, strain ESC1, hits give low values",0.999
same,normalized growth,[6],1.01
same,normalized growth,[7],0.985
same,normalized growth,[8],1.04
same,normalized growth,"locus YNL298W, strain CLA4 (second series), hits give low values",1.02
same,normalized growth,[9],0.993
same,normalized growth,"locus YNR030W, strain Alg12, hits give low values",1.01
same,normalized growth,"locus YOL006C, strain TOP1, hits give low values",1
same,normalized growth,[10],1
same,normalized growth,"locus YPL241C, strain CIN2, hits give low values",1.05
same,normalized growth,"locus YPR135W, strain CTF4, hits give low values",1.08
CCCCCCCCCCCCCCSCC(=O)O,normalized growth,[11],0.97
same,normalized growth,[12],1.01
same,normalized growth,[2],0.997
same,normalized growth,[13],0.993
same,normalized growth,[14],0.937
same,normalized growth,[3],0.998
same,normalized growth,"locus YGR229C, strain SMI1, hits give low values",0.959
same,normalized growth,[5],0.99
same,normalized growth,[6],1
same,normalized growth,[15],0.992
same,normalized growth,[16],0.938
same,normalized growth,[17],0.957
same,normalized growth,[18],0.954
same,normalized growth,[19],0.825 (active)
same,normalized growth,[10],0.955
C=CC(=O)N1CCc2cc([N+](=O)[O-])ccc21,normalized growth,"locus YAR019C, strain CDC15, hits give low values",0.735 (active)
same,normalized growth,"locus YBL105C, strain PKC1, hits give low values",0.778 (active)
same,normalized growth,"locus YBR135W, strain CKS1, hits give low values",0.766 (active)
same,normalized growth,"locus YBR136W, strain MEC1, hits give low values",0.764 (active)
same,normalized growth,"locus YBR160W, strain CDC28, hits give low values",0.791 (active)
same,normalized growth,"locus YDL017W, strain CDC7, hits give low values",0.8 (active)
same,normalized growth,"locus YDL028C, strain MPS1, hits give low values",0.796 (active)
same,normalized growth,[1],0.789 (active)
same,normalized growth,"locus YDL108W, strain KIN28, hits give low values",0.798 (active)
same,normalized growth,"locus YDL132W, strain cdc53, hits give low values",0.725 (active)
same,normalized growth,"locus YDL214C, strain PRR2, hits give low values",0.37 (active)
same,normalized growth,"locus YDR052C, strain DBF4, hits give low values",0.827 (active)
same,normalized growth,"locus YDR054C, strain cdc34, hits give low values",0.689 (active)
same,normalized growth,"locus YDR226W, strain ADK1, hits give low values",0.839 (active)
same,normalized growth,"locus YDR477W, strain SNF1, hits give low values",0.335 (active)
same,normalized growth,"locus YER123W, strain YCK3, hits give low values",0.236 (active)
same,normalized growth,"locus YER133W, strain GLC7, hits give low values",0.275 (active)
same,normalized growth,"locus YFL009W, strain cdc4, hits give low values",0.739 (active)
same,normalized growth,"locus YFL029C, strain CAK1, hits give low values",0.72 (active)
same,normalized growth,"locus YFR003C, strain YPI1, hits give low values",0.807 (active)
same,normalized growth,"locus YFR019W, strain FAB1, hits give low values",0.369 (active)
same,normalized growth,"locus YFR028C, strain CDC14, hits give low values",0.805 (active)
same,normalized growth,"locus YGR040W, strain KSS1, hits give low values",0.287 (active)
same,normalized growth,"locus YGR052W, strain FMP48, hits give low values",0.308 (active)
same,normalized growth,"locus YGR092W, strain DBF2, hits give low values",0.12 (active)
same,normalized growth,[4],0.253 (active)
same,normalized growth,"locus YHR079C, strain IRE1, hits give low values",0.255 (active)
same,normalized growth,"locus YHR082C, strain KSP1, hits give low values",0.263 (active)
same,normalized growth,"locus YHR205W, strain SCH9, hits give low values",0.228 (active)
same,normalized growth,"locus YIL147C, strain SLN1, hits give low values",0.794 (active)
same,normalized growth,"locus YJL095W, strain BCK1, hits give low values",0.276 (active)
same,normalized growth,"locus YJL128C, strain PBS2, hits give low values",0.842
same,normalized growth,"locus YJL157C, strain FAR1, hits give low values",0.315 (active)
same,normalized growth,"locus YJR016C, strain ILV3, hits give low values",0.742 (active)
same,normalized growth,"locus YJR066W, strain TOR1 (second series), hits give low values",0.24 (active)
same,normalized growth,"locus YJR066W, strain TOR1, hits give low values",0.274 (active)
same,normalized growth,"locus YKL048C, strain ELM1, hits give low values",0.556 (active)
same,normalized growth,"locus YKL067W, strain YNK1, hits give low values",0.35 (active)
same,normalized growth,"locus YKL101W, strain HSL1, hits give low values",0.46 (active)
same,normalized growth,"locus YKL193C, strain SDS22, hits give low values",0.729 (active)
same,normalized growth,"locus YKL203C, strain TOR2, hits give low values",0.355 (active)
same,normalized growth,"locus YLR113W, strain HOG1, hits give low values",0.247 (active)
same,normalized growth,"locus YLR133W, strain CKI1, hits give low values",0.409 (active)
same,normalized growth,"locus YLR403W, strain SFP1, hits give low values",0.271 (active)
same,normalized growth,"locus YML070W, strain DAK1, hits give low values",0.311 (active)
same,normalized growth,"locus YMR001C, strain CDC5, hits give low values",0.744 (active)
same,normalized growth,"locus YMR205C, strain PFK2 (second series), hits give low values",0.424 (active)
same,normalized growth,"locus YMR277W, strain FCP1, hits give low values",0.746 (active)
same,normalized growth,"locus YNL006W, strain LST8, hits give low values",0.754 (active)
same,normalized growth,"locus YNL020C, strain ARK1, hits give low values",0.412 (active)
same,normalized growth,"locus YNL161W, strain CBK1, hits give low values",0.737 (active)
same,normalized growth,"locus YNL183C, strain NPR1, hits give low values",0.22 (active)
same,normalized growth,"locus YNL207W, strain RIO2, hits give low values",0.757 (active)
same,normalized growth,"locus YNL222W, strain SSU72, hits give low values",0.734 (active)
same,normalized growth,"locus YNL307C, strain MCK1 (second series), hits give low values",0.323 (active)
same,normalized growth,"locus YOL078W, strain AVO1, hits give low values",0.71 (active)
same,normalized growth,"locus YOL136C, strain PFK27, hits give low values",0.316 (active)
same,normalized growth,"locus YOR061W, strain CKA2, hits give low values",0.498 (active)
same,normalized growth,"locus YOR119C, strain RIO1, hits give low values",0.334 (active)
same,normalized growth,"locus YOR231W, strain MKK1, hits give low values",0.255 (active)
same,normalized growth,"locus YOR329C, strain SCD5, hits give low values",0.759 (active)
same,normalized growth,"locus YPL031C, strain PHO85, hits give low values",0.268 (active)
same,normalized growth,"locus YPL153C, strain RAD53, hits give low values",0.273 (active)
same,normalized growth,"locus YPL204W, strain HRR25, hits give low values",0.282 (active)
same,normalized growth,"locus YPL209C, strain IPL1, hits give low values",0.778 (active)
same,normalized growth,"locus YPL256C, strain CLN2, hits give low values",0.299 (active)
same,normalized growth,"locus YPR025C, strain CCL1, hits give low values",0.764 (active)
same,normalized growth,"locus YPR106W, strain ISR1, hits give low values",0.864 (active)
same,normalized growth,"locus YPR111W, strain DBF20, hits give low values",0.887
same,normalized growth,"strain NNK1, hits give low values",0.824 (active)
same,normalized growth,"strain TSCII, hits give low values",0.643 (active)
N#CC(Cc1ccc(O)c(O)c1)C(=O)N1CCc2ccccc21 (stereo not drawn),normalized growth,[11],0.961
same,normalized growth,[12],0.986
same,normalized growth,[2],0.997
same,normalized growth,[13],0.97
same,normalized growth,[14],1.01
same,normalized growth,[5],0.995
same,normalized growth,[15],0.986
same,normalized growth,[7],0.996
same,normalized growth,[8],0.977
same,normalized growth,[16],0.999
same,normalized growth,[17],1.02
same,normalized growth,[18],0.994
same,normalized growth,[9],0.952
same,normalized growth,[19],0.965
